Assay outcomes (PubChem)
A selection: hits, their analogues and other compounds. The true share with any hit is near 9.2%.
LMNA splice mod: LMNA splicing modulation; Potency, µM (highest dose often 46.1 µM), usual class: inhibitors; 0.01% of 200,000 active; HeLa LMNA splicing GFP/RFP minigene ratio, 48 h; active means well fitted inhibition curve with a large enough effect in the signal ratio, with a control signal flat, not every such curve was filed as active; inconclusive means small, poorly fitted or top-dose-only effect, or effect the other way, or a change in a side signal; the % refers to the signal ratio
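S3 HeLa cells stably expressing lamin A-EGFP splicing minigene plus DsRed2, 600 cells/well, 48 h compound exposure at 37C. Laser-scanning cytometry; analysed as GFP (500-530 nm)/RFP (575-640 nm) total intensity ratio; 0.5% DMSO vehicle.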
KDM4E inh: inhibitors of human JMJD2E histone demethylase; 1.6% of 230,000 active; AID 2147; JMJD2E catalytic domain, FDH-coupled NADH fluorescence (FDH is formaldehyde dehydrogenase); B2RXH2; Potency, µM (titrated, usually from 57.1 µM), actives largely listed as inhibitors; further: nearly all actives have a fitted effect of over 50% in size
Target sequence (B2RXH2 1-337 limits assumed): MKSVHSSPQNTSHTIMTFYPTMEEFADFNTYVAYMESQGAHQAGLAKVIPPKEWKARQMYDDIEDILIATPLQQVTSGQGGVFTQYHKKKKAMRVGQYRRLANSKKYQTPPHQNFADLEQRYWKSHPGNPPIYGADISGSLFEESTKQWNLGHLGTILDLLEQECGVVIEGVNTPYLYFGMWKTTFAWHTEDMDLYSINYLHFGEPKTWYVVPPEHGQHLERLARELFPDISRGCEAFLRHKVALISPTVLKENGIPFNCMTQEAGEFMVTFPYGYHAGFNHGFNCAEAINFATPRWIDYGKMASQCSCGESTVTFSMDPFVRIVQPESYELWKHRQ
ALDH1A1 block: ALDH1A1 (human) enzyme inhibition. Purified ALDH1A1, NADH fluorescence, propionaldehyde substrate. Potency, µM (doses to about 75.3 µM), actives largely listed as inhibitors. 7.3% of 220,000 active. AID 1030
HPGD inh: blocks human HPGD enzyme activity; P15428; purified HPGD, NADH fluorescence kinetic, PGE2 substrate; Potency, µM, actives largely listed as inhibitors; 4.3% of 150,000 active
Target sequence (P15428 whole entry, looked up): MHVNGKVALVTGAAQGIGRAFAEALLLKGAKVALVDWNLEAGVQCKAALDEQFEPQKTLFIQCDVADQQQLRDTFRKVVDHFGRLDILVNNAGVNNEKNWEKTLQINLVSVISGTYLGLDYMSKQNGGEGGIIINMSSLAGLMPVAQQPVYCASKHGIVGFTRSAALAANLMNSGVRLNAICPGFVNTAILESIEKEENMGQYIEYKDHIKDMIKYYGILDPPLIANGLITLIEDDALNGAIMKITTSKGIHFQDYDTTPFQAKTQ
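NADH formation kinetics: reaction with 30 uM PGE2 and 1 mM NAD+ (final), 20 nM enzyme, Tris-HCl pH 8 with Tween 20, after 15 min compound preincubation at room temperature. Fluorescence change, last versus first of five reads.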
HTT aggregate: reduces HttQ103-GFP aggregates in PC12 cells | AID 1688 | Potency, µM (series often up to 46.1 µM), usual class: inhibitors | PC12 HttQ103-GFP aggregates, Acumen cytometry, 40 h | 1.1% of 220,000 active; active means well fitted curve in the direction sought with a large enough effect; inconclusive means small, poorly fitted or top-dose-only effect, or another doubt; inactive means no such curve, though single readings can be large; an effect the other way counts as inactive or inconclusive; further: nearly all actives have a fitted effect of over 60% in size
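Quantitative HTS on tebufenozide-induced (100 nM) PC12 cells stably expressing polyQ103 Huntingtin exon 1–GFP. Reduction of bright GFP aggregates, detected by laser scanning cytometry after lysis, identified actives across the titration.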
HTT cytoprotect: protects HTT-Q103 PC12 cells, measured by ATP. PC12 HTT-Q103 induced, cytoprotection, ATP luminescence, 40 h. Potency, µM (titrated, usually from 56.4 µM), usual class: activators. 0.14% of 230,000 active. AID 1471; active means well fitted curve in the direction sought with a large enough effect; inconclusive means small, poorly fitted or top-dose-only effect, or another doubt; inactive means no such curve, though single readings can be large; an effect the other way counts as inactive or inconclusive; further: nearly all actives have a fitted effect of over 45% in size
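Rat PC12, Q103 Htt exon1-GFP fusion, ecdysone promoter; tebufenozide inducer 100 nM final; compound titration; qHTS, 1500 cells/well; ATPlite luminescent read.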
Of the large screens only hits and unclear results are named; the others gave an inactive call. Unless noted, the call rests on the fitted dose curve; in most records, active means well fitted inhibition curve with a large enough effect (not every such curve was filed as active); inconclusive means small, poorly fitted or top-dose-only effect, or another doubt; inactive means no such curve, though single readings can be large or run the other way.

COc1ccc(Nc2nc(Nc3ccc(OC)cc3)nc(-n3[nH]c(=O)c(C)c3C)n2)cc1	ALDH1A1 block 25.1µM, HTT aggregate inconclusive
O=C(/C=C/c1ccccc1)NC(=S)Nc1ncccn1	none (no result: LMNA splice mod, ALDH1A1 block, HPGD inh)
Cc1csc(/N=C/c2ccc([N+](=O)[O-])cc2)n1	KDM4E inh inconclusive, ALDH1A1 block 11µM
CN(CC(=O)N1CCCCCC1)S(=O)(=O)c1cccc2cccnc12	ALDH1A1 block inconclusive
COc1ccc(N2CCN(C(=O)CC34CC5CC(CC(C5)C3)C4)CC2)c([N+](=O)[O-])c1	LMNA splice mod inconclusive, ALDH1A1 block inconclusive, HPGD inh inconclusive
Fc1ccc(F)c(C2=NNC(=Nc3ccccc3F)SC2)c1	LMNA splice mod inconclusive, ALDH1A1 block 15.8µM, HPGD inh 15.8µM (no result: HTT cytoprotect)
Cc1cc(C(F)(F)F)nc(SCC(=O)NC2CC3CCC2C3)n1 (stereo not given)	HPGD inh 20µM
Cc1ccc(C(=O)c2c(NC(=O)CSc3nnc(N)s3)sc3c2CCCC3)cc1	LMNA splice mod inconclusive, HPGD inh inconclusive
Cc1ccc(COc2ccccc2C(=S)N2CCCC2)cc1	ALDH1A1 block 25µM (no result: HPGD inh, HTT cytoprotect)
COC(=O)C1=C(C)C(c2ccc(OC)cc2)NC(=S)N1 (stereo not given)	ALDH1A1 block 8.9µM
Cc1ccc(CSC(Nc2ccc(F)cc2)=C(C#N)C#N)cc1	LMNA splice mod inconclusive, ALDH1A1 block inconclusive, HTT aggregate 6.3µM
O=C(NCCc1ccccc1)c1c(F)c(F)c(F)c(F)c1F	none
COC(=O)CCC(=O)NC(=S)Nc1ccc(S(=O)(=O)N2CCCC2)cc1	ALDH1A1 block inconclusive (no result: HPGD inh)
CCn1nnnc1SCC(=O)Nc1cccc(NC(C)=O)c1	none
COc1cc(SC)ccc1C(=O)NCc1ccc(C)cc1	ALDH1A1 block inconclusive, HPGD inh 20µM
COc1cccc(N=CC2=C(O)CCCC2=O)c1	none (no result: HPGD inh)
Cn1cc(-c2cc(C(=O)O)on2)cn1	none (no result: LMNA splice mod, ALDH1A1 block, HPGD inh)
CC(=O)OCC(=O)[C@@]1(O)CC[C@@H]2[C@H]3CCC4=CC(=O)CC[C@]4(C)[C@]3(F)[C@@H](O)C[C@@]21C	none (no result: HTT aggregate)
COc1ccc(Cl)cc1NC(=O)CSc1nc(=O)n(Cc2ccco2)c2c1CCC2	none (no result: KDM4E inh, ALDH1A1 block, HPGD inh, HTT aggregate, HTT cytoprotect)
CCc1ccccc1NC(=O)CSc1nc(-c2ccccc2)nn1C(=O)c1cccc([N+](=O)[O-])c1	HPGD inh 13µM
CC1(C)Cc2c(sc3c2c(=N)n(Cc2ccco2)c(=O)n3Cc2ccccc2)CO1	ALDH1A1 block inconclusive, HTT aggregate inconclusive
S=C1NC[C@H](CC2CCCCC2)N1CCCCC1CCCCC1	none (no result: LMNA splice mod, ALDH1A1 block, HPGD inh)
O=C(CSc1nc(-c2ccccc2)cc(C(F)(F)F)n1)N1CCOCC1	none
NC(=O)c1c(NC(=O)CSc2nnc(-c3ccccc3)n2CC2CCCO2)sc2c1CCC2 (stereo not given)	ALDH1A1 block 28µM, HPGD inh inconclusive
NNC(=O)CN1CCN(c2ncc(C(F)(F)F)cc2Cl)CC1	ALDH1A1 block inconclusive (no result: HPGD inh)
CC(C#N)On1c(SC(C)C#N)nc2ccccc2c1=O (stereo not given)	ALDH1A1 block 16µM
O=C(O)COCC(=O)Nc1ccc(-n2cnnn2)cc1	ALDH1A1 block inconclusive (no result: LMNA splice mod, HPGD inh)
O=C1NCCN/C1=C\C(=O)c1ccc(Cl)cc1	none (no result: LMNA splice mod, HPGD inh)
COc1cc(OC)c2cc(C(=O)N/N=C/c3cccc(OC)c3O)[nH]c2c1	KDM4E inh 10µM (no result: LMNA splice mod, ALDH1A1 block, HPGD inh)
CC1CCCC(C)N1CC(O)COc1c(F)cc(Br)cc1F (stereo not given)	LMNA splice mod inconclusive, HTT aggregate inconclusive (no result: HPGD inh)
C=C1CC[C@@H](O)C/C1=C/C=C1\CCC[C@]2(C)[C@@H]1CC[C@H]2[C@@H](C)CCCC(C)C	none (no result: LMNA splice mod, KDM4E inh, ALDH1A1 block, HPGD inh, HTT aggregate)
O=C(Nc1cccs1)NC1CCCC1	ALDH1A1 block 7.1µM, HPGD inh 32µM
COCCNC(=O)c1cccc(NS(=O)(=O)c2cccc3cccnc23)c1	ALDH1A1 block inconclusive (no result: HTT cytoprotect)
Cc1cc(-c2cc(C(=O)NCc3ccccc3)on2)nc(NC2CCCC2)n1	KDM4E inh inconclusive (no result: LMNA splice mod, ALDH1A1 block, HPGD inh)
CCN(C(=O)CCS(=O)(=O)c1ccc(Br)cc1)c1ccc2c(c1)OCO2	ALDH1A1 block 16µM
CCC(C(=O)Nc1cc(Cl)ccc1OC)c1ccccc1 (stereo not given)	LMNA splice mod inconclusive, ALDH1A1 block 22.4µM (no result: HTT cytoprotect)
O=C(C1=C(O)C(=O)N(c2ncccn2)C1c1ccc(Cl)c(Cl)c1)c1ccco1 (stereo not given)	KDM4E inh inconclusive, ALDH1A1 block 7.9µM, HPGD inh inconclusive
Cc1ccc(NN2C(=O)C=C(c3ccccc3)C2=O)cc1	LMNA splice mod inconclusive, ALDH1A1 block 16µM, HTT aggregate inconclusive (no result: HPGD inh)
Nc1nnc(SCC(=O)c2cccc([N+](=O)[O-])c2)s1	ALDH1A1 block inconclusive (no result: LMNA splice mod, HPGD inh)
Cc1ccccc1S(=O)(=O)NCc1ccc(N2CCN(C)CC2)cc1	none (no result: LMNA splice mod, ALDH1A1 block, HPGD inh)
O=C1c2cccc3c([N+](=O)[O-])ccc(c23)C(=O)N1c1ccc(Cl)cn1	HTT aggregate inconclusive
CCN(CC)C(=O)C1=C(C)NC(=S)NC1c1ccc(C)s1 (stereo not given)	ALDH1A1 block 8.91µM (no result: HPGD inh)
C[N+](C)(N)Cc1csc(-c2ccc(Cl)cc2)n1	none (no result: LMNA splice mod, KDM4E inh, HTT aggregate)
CC1(C)CC(=O)C(N=Nc2c(Cl)cc(Cl)cc2Cl)=C(O)C1	ALDH1A1 block 2µM, HTT aggregate inconclusive
COc1ccccc1-c1cc(C(F)(F)F)nc(S(=O)(=O)CCCC(=O)N2CCOCC2)n1	LMNA splice mod inconclusive, KDM4E inh inconclusive, HPGD inh 14.1µM
O=C(Nc1cc(C(F)(F)F)ccc1N1CCOCC1)C1Cc2ccccc2CN1C(=O)c1ccco1 (stereo not given)	KDM4E inh inconclusive, ALDH1A1 block 22.4µM, HPGD inh inconclusive, HTT aggregate inconclusive
O=C(CSc1ccccc1)N1CCN(C(=O)c2ccco2)CC1	ALDH1A1 block inconclusive (no result: HPGD inh)
O=S(=O)(NC1CCCCCC1)c1cccc2cccnc12	LMNA splice mod inconclusive, ALDH1A1 block 14.1µM
